Measurements reported in PubChem BioAssay (NCI).
Where “and” joins values, the source holds several entries; their conditions need not be identical. Equal entries are not always repeated. The panel holds about 83,000 compounds, 20% with a hit somewhere; the sample as a whole holds those more often.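 Growth was measured after 48 h exposure to one concentration of compound in 96-well plates. Values under 10 count as active.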 Calls of active or inactive are those of the source.

How the values were obtained:
Test in all cases: NCI-60 one-dose screen, 48 h (100 = growth as untreated, 0 = no growth, -100 = all killed)
Conditions in all cases: 10 µM unless noted
NCI-H23 lung = tested on: NCI-H23 lung
NCI-H226 lung = tested on: NCI-H226 lung
NCI-H322M lung = tested on: NCI-H322M lung
HOP-62 NSCLC = tested on: HOP-62 NSCLC
NCI-H460 lung = tested on: NCI-H460 lung
HOP-92 NSCLC = tested on: HOP-92 NSCLC
NCI-H522 lung = tested on: NCI-H522 lung
A549/ATCC NSCLC = tested on: A549/ATCC NSCLC
786-0 renal = tested on: 786-0 renal
COLO 205 colon = tested on: COLO 205 colon
DU-145 prostate = tested on: DU-145 prostate
K-562 leukemia = tested on: K-562 leukemia
MALME-3M melanoma = tested on: MALME-3M melanoma
MDA-MB-231 breast = tested on: MDA-MB-231 breast
RXF 393 renal = tested on: RXF 393 renal
SF-268 CNS = tested on: SF-268 CNS
SF-295 CNS = tested on: SF-295 CNS
SF-539 CNS = tested on: SF-539 CNS
UACC-257 melanoma = tested on: UACC-257 melanoma
M14 melanoma = tested on: M14 melanoma

Measured: growth

O=C(O)C1C2C=CC(C2)C1C(=O)O (stereo not given)
inactive: NCI-H23 lung 104% and 30.6% and 111% | NCI-H226 lung 105% and 38.6% and 91.2% | NCI-H322M lung 99.3% and 38.9% and 104% | HOP-62 NSCLC 114% and 30.1% and 92.8% | NCI-H460 lung 104% and 13.9% and 105% | HOP-92 NSCLC 98.6% and 98.2% | NCI-H522 lung 87.1% and 102% | A549/ATCC NSCLC 93.5% and 13.4% and 97.7% | 786-0 renal 105% and 28.3% and 104% | COLO 205 colon 115% and 46.9% and 118% | DU-145 prostate 113% and 33% and 117% | K-562 leukemia 107% and 21.5% and 95.5% | MALME-3M melanoma 109% and 70% | MDA-MB-231 breast 101% and 66.9% and 124% | RXF 393 renal 116% and 38.8% and 96.9% | SF-268 CNS 115% and 38.7% and 105% | SF-539 CNS 113% and 27.8% and 99.6% | UACC-257 melanoma 99.8% and 35.6% and 97.9% | M14 melanoma 115% and 39.1% and 105%
101% (inactive) and 9.77% (active): SF-295 CNS

CCN(CC)CCC(CNc1c2ccc([N+](=O)[O-])cc2nc2cc(OC)c(OC)cc12)c1ccccc1 (stereo not given)
active: NCI-H23 lung -86.4% and -71.3% | NCI-H226 lung -65.3% and -61.1% | NCI-H322M lung -39.9% and -76.5% | HOP-62 NSCLC -9.52% and -86.4% | NCI-H460 lung 6.85% and -100% | HOP-92 NSCLC -42.2% | NCI-H522 lung -45% and -79.4% | A549/ATCC NSCLC -6.05% and -93.9% | 786-0 renal -74.2% and -91.6% | COLO 205 colon -49.7% and -100% | DU-145 prostate -85.2% and -100% | K-562 leukemia -18.8% | MALME-3M melanoma -80.1% and -89.1% | MDA-MB-231 breast -58.4% and -94.9% | RXF 393 renal -89.8% | SF-268 CNS -48.5% and -98.7% | SF-295 CNS 3.98% and -90.3% | SF-539 CNS -86.9% and -100% | UACC-257 melanoma -41.2% and -97.1% | M14 melanoma -63.2% and -97.4%

O=C(CN1CCN(c2cc3c(cc2F)c(=O)c(C(=O)O)cn3C2CC2)CC1)Nc1ccc(Cl)cc1
-13.7% (active) and 83.5% (inactive): NCI-H522 lung
inactive: NCI-H23 lung 94.5% and 87.5% | NCI-H226 lung 80.1% and 96.7% | NCI-H322M lung 53.8% and 56% | HOP-62 NSCLC 71.7% and 100% | NCI-H460 lung 88% and 90.1% | HOP-92 NSCLC 78.9% and 87.2% | A549/ATCC NSCLC 69.2% and 86.8% | 786-0 renal 70.1% and 83.8% | COLO 205 colon 99.9% and 109% | DU-145 prostate 99.1% and 103% | K-562 leukemia 68.1% and 67.9% | MALME-3M melanoma 91.8% and 91.1% | MDA-MB-231 breast 60.2% and 70.1% | RXF 393 renal 74.7% and 84.3% | SF-268 CNS 91.2% and 92.5% | SF-295 CNS 87.9% and 96.6% | SF-539 CNS 86.9% and 85.6% | UACC-257 melanoma 57% and 88.4% | M14 melanoma 81.8% and 92%

NC(=O)C1CC2C=CC1C2 (stereo not given)
inactive: NCI-H23 lung 92.1% and 106% | NCI-H226 lung 97.7% and 98.9% | NCI-H322M lung 104% and 107% | HOP-62 NSCLC 91.2% and 98.4% | NCI-H460 lung 103% and 110% | HOP-92 NSCLC 101% and 94.5% | NCI-H522 lung 106% and 94.2% | A549/ATCC NSCLC 96.2% and 100% | 786-0 renal 98% and 116% | COLO 205 colon 96.8% and 120% | DU-145 prostate 114% and 115% | K-562 leukemia 103% and 93.9% | MALME-3M melanoma 69.2% and 124% | MDA-MB-231 breast 101% and 99.1% | RXF 393 renal 108% and 89.7% | SF-268 CNS 118% and 108% | SF-295 CNS 113% and 95.2% | SF-539 CNS 95.2% and 112% | M14 melanoma 106% and 87.4%
active: UACC-257 melanoma -24.1%
